Data taken from PubChem BioAssay (Tox21).
Several values for one entry are separate records, joined by “and”; a condition that tells them apart may be missing. Equal entries are not always repeated. Inconclusive results are not listed. Entries that show only a call come without a potency. More than one record can exist for a structure, and the calls need not agree. Activity calls are given as the source filed them. Unless noted, the call rests on the fitted dose curve; in most records, active means well fitted curve in the direction sought with a large enough effect in the repeat runs; inconclusive means weak or mixed curves; inactive means no such curve, though single readings can be large; an effect the other way counts as inactive or inconclusive.

What was measured:
[1] = qHTS assay to identify small molecule agonists of the RXR signaling pathway - cell viability counter screen (AID 1159529); further: nearly all actives have a fitted effect of over 50% in size; further: potency means the concentration at half of the fitted maximal effect
Summary of the method: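 Viability read-out for the RXR-alpha agonist qHTS: luminescent CellTiter-Glo signal after 30 min at RT. HEK 293T bla reporter cells, 2% charcoal-stripped FBS, 16 hr compound incubation; tetraoctyl ammonium bromide as cytotoxic control.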

[2] = qHTS assay to identify small molecule antagonists of the retinoid acid receptor (RAR) signaling pathway - cell viability counter screen (AID 1159551); further: nearly all actives have a fitted effect of over 35% in size
Summary of the method: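 C3RL4 RARE-luciferase line; cpds + retinol 1 uM final, 6 h, 37 C/5% CO2; CellTiter-Glo ATP luminescence, 30 min RT.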

[3] = qHTS assay to identify small molecule antagonists of the estrogen related receptor (ERR) signaling pathway from Tox21 library - cell viability counter screen (AID 1224834); further: nearly all actives have a fitted effect of over 30% in size; further: potency means the concentration at half of the fitted maximal effect
Summary of the method: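 Multiplexed viability counter screen in ERR cells: 17.5 h compound exposure at 37 C, CellTiter-Fluor added, 30 min at 37 C/5% CO2, fluorescence read.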

[4] = molecular target: Luciferin 4-monooxygenase (Photinus pyralis) (UniProt P08659); assay: qHTS assay to identify small molecule inhibitors of firefly luciferase (AID 1224835); further: nearly all actives have a fitted effect of over 25% in size; further: potency means the concentration at half of the fitted maximal effect
Summary of the method: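 Biochemical qHTS: compounds run as interplate titrations against purified firefly enzyme, with D-luciferin and ATP each at its KM concentration. Light output recorded by CCD imaging.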

[5] = qHTS assay to identify small molecule agonists of the constitutive androstane receptor (CAR) signaling pathway - cell viability counter screen (AID 1224836); further: series mostly up to about 92 µM; nearly all actives have a fitted effect of over 45% in size
Summary of the method: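 Multiplexed viability check: HepG2-CYP2B6-hCAR cells, 15-point compound dosing, 0.75 uM PK11195 final, 23 h at 37 C, CellTiter-Fluor fluorescence.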

[6] = qHTS assay to identify small molecule antagonists of the constitutive androstane receptor (CAR) signaling pathway - cell viability counter screen (AID 1224837); further: series mostly up to about 92 µM; nearly all actives have a fitted effect of over 45% in size
Summary of the method: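 Read-out: CellTiter-Fluor fluorescence after 23 hr at 37 C/5% CO2. Cells: HepG2 double-stable for hCAR and CYP2B6-2.2kb. Compounds tested at 15 concentrations in the presence of CITCO, final concentration 50 nM.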

[7] = molecular target: Nuclear receptor subfamily 1 group I member 3 (Homo sapiens) (UniProt Q14994); assay: qHTS assay to identify small molecule antagonists of the constitutive androstane receptor (CAR) signaling pathway (AID 1224838);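 further: HepG2 cells stably expressing hCAR with CYP2B6 luciferase reporter stimulated by CITCO; nearly all actives have a fitted effect of over 40% in size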
Summary of the method: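 Read-out: ONE-Glo luciferase luminescence after 30 min at room temperature. HepG2-CYP2B6-hCAR double-stable cells, compounds in 15-point titration plus 50 nM CITCO final, 24 h at 37 C/5% CO2.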

[8] = qHTS assay to identify small molecule antagonists of the estrogen related receptor signaling pathway with the pleiotropic PPARgamma coactivator (PGC) from Tox21 10K library - cell viability counter screen (AID 1224840; active means well fitted cell-killing curve with a large enough effect in the repeat runs, not every such curve was filed as active; further: nearly all actives have a fitted effect of over 40% in size; further: potency means the concentration at half of the fitted maximal effect)
Summary of the method: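 Fluorescence read-out of CellTiter-Fluor viability reagent, added after cells had been exposed to compound in DMSO for 17.5 h at 37 C; 30 min development at 37 C/5% CO2. Cells: PGC/ERR line, 2,000/well.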

[9] = qHTS assay to identify small molecule antagonists of the estrogen related receptor signaling pathway with the pleiotropic PPARgamma coactivator (PGC) from Tox21 10K library (AID 1224841; call rule not given here; further: actives are mostly falling curves and most rising ones were filed inactive; nearly all actives have a fitted effect of over 50% in size; further: potency means the concentration at half of the fitted maximal effect)
Summary of the method: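 Luminescence read-out (One-Glo luciferase reagent, 30 min at room temperature) from PGC/ERR cells exposed to DMSO-dissolved test compounds for 18 h at 37 C; cells, 2,000 per well, had been preincubated 6 h before compound transfer.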

[10] = molecular target: Thyrotropin receptor (Homo sapiens) (UniProt P16473); assay: qHTS assay to identify small molecule agonists of the thyroid stimulating hormone receptor (TSHR) signaling pathway (AID 1224843; calls by dose curve; further: nearly all actives have a fitted effect of over 45% in size)
Summary of the method: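 HEK293/TSHR, 800 cells/well; cpd 30 min RT; add cAMP-d2 + anti-cAMP-cryptate, 1 h RT; fluorescence read on plate reader. 15-pt titration, n=3.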

[11] = qHTS assay to identify small molecule agonists of H2AX (AID 1224845; active means well fitted activation curve with a large enough effect in the signal ratio in the repeat runs, not every such curve was filed as active; the % refers to the signal ratio)
Summary of the method: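 Wild-type CHO-K1 cells, plated overnight, exposed 3hr at 37C to 15 concentrations (0.76% DMSO final). Lysed, then HTRF anti-pH2AX (S139) cryptate and anti-H2AX-d2 antibodies, 24 hr room temperature; 665/620 nm emission read.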

[12] = qHTS assay to identify small molecule agonists of H2AX - cell viability counter screen (AID 1224847; calls by dose curve; further: nearly all actives have a fitted effect of over 30% in size; further: potency means the concentration at half of the fitted maximal effect)
Summary of the method: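 After overnight plating of 1000 CHO-K1 cells per well, a 15-concentration compound series was applied for 3 hr at 37C. Luminescence from CellTiter-Glo, read following 30 min at room temperature, reflected cell viability.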

[13] = qHTS assay to identify small molecule antagonists of the retinoic acid receptor (RAR) signaling pathway (AID 1159552; further: nearly all actives have a fitted effect of over 50% in size)
Summary of the method: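 Using a RARE-driven luciferase construct in C3RL4 cells, retinol at 1 uM final provided the agonist stimulus while compounds were co-applied. After 6 hours at 37 C, luminescence was recorded to flag inhibitors of retinol signaling.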

[14] = qHTS assay to identify small molecule agonists of the retinoic acid receptor (RAR) signaling pathway (AID 1159553)
Summary of the method: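 RARE-luc C3RL4 cells; overnight attachment 37 C/5% CO2; compound (DMSO) 6 hr; luciferase reagent, 30 min RT; luminescence read-out.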

[15] = molecular target: Nuclear receptor subfamily 1 group I member 3 (Homo sapiens) (UniProt Q14994); assay: qHTS assay to identify small molecule agonists of the constitutive androstane receptor (CAR) signaling pathway (AID 1224839);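 further: HepG2 cells stably carrying human CAR and a CYP2B6 luciferase reporter; series mostly up to about 92 µM; nearly all actives have a fitted effect of over 15% in size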
Summary of the method: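 Using human hepatoma HepG2 cells engineered with hCAR and a CYP2B6-2.2kb reporter, 15-concentration compound series were incubated 24 h alongside PK11195 at 0.75 uM final, with luminescence quantified afterwards.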

[16] = qHTS assay to identify small molecule agonists of the hypoxia (HIF-1) signaling pathway (AID 1224846; active means well fitted activation curve with a large enough effect in the signal ratio in the repeat runs, not every such curve was filed as active; the % refers to the signal ratio)
Summary of the method: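 Beta-lactamase FRET read-out (CCF4-AM substrate) from ME-180 cells carrying an HRE-driven bla reporter, after 17 hrs compound exposure at 37C/5% CO2. Cells were seeded at 2,000 per well in 0.5% dialyzed FBS medium and preincubated 5 hrs.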

[17] = qHTS assay to identify small molecule agonists of the hypoxia (HIF-1) signaling pathway - cell viability counter screen (AID 1224844; calls by dose curve; further: nearly all actives have a fitted effect of over 50% in size)
Summary of the method: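 CellTiter-Glo luminescence read-out, 30 min RT, taken in the same wells as the beta-lactamase HRE reporter assay; HRE-bla ME-180 cells, 0.5% dialyzed FBS, 17 hr compound treatment at 37C, 5% CO2.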

[18] = molecular target: Retinoic acid receptor RXR-alpha (Homo sapiens) (UniProt P19793); assay: qHTS assay to identify small molecule agonists of the RXR signaling pathway (AID 1159527; calls by dose curve; further: nearly all actives have a fitted effect of over 35% in size)
Summary of the method: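 Fluorescence ratio readout (460 vs 530 nm) from GeneBLAzer RXR-alpha HEK 293T cells after 16 hr compound treatment; cells seeded 5 hr beforehand in low-serum, charcoal-stripped medium.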

Thyrotropin receptor (Homo sapiens), sequence (P16473 whole entry, looked up): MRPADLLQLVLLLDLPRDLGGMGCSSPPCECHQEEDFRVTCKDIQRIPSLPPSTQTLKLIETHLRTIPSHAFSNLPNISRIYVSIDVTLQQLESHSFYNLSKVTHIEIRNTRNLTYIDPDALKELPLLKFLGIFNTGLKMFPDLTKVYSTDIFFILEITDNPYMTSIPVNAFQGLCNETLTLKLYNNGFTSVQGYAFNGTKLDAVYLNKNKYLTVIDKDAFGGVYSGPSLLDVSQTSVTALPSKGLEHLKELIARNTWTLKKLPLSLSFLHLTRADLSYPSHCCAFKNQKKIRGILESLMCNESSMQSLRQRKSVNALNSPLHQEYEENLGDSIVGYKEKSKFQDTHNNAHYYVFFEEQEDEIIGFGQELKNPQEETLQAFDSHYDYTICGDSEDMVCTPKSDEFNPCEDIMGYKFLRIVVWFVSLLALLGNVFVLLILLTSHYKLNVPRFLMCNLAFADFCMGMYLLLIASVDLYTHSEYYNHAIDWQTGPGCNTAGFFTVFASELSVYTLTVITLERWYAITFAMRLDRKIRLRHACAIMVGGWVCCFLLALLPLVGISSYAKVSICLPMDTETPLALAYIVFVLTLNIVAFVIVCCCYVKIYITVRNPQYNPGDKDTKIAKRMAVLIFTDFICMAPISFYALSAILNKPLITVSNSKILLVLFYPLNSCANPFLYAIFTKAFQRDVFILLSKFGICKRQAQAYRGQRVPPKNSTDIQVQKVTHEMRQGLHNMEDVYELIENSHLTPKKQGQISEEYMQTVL
Nuclear receptor subfamily 1 group I member 3 (Homo sapiens), sequence (Q14994 whole entry, looked up): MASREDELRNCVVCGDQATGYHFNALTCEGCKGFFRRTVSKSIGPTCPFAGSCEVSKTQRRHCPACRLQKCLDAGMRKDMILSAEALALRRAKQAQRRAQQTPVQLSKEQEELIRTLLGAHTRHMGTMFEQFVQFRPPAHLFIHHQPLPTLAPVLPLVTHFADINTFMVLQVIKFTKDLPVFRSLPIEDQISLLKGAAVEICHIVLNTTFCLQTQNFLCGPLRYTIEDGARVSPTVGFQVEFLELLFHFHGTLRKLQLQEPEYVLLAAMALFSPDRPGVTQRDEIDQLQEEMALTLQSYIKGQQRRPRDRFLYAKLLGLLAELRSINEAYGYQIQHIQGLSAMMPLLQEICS
Retinoic acid receptor RXR-alpha (Homo sapiens), sequence (P19793 whole entry, looked up): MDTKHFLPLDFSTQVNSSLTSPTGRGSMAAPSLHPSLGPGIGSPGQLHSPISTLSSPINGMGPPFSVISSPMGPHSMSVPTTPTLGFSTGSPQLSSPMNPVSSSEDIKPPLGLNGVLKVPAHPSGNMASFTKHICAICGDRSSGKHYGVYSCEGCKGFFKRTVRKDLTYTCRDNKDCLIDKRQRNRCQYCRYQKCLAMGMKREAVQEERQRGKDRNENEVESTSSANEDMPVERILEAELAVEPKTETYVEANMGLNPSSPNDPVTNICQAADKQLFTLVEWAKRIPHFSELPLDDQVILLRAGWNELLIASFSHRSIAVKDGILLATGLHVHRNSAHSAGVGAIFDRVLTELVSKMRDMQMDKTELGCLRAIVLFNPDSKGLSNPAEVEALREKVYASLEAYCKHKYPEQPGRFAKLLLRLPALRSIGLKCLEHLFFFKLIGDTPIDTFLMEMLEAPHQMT
Luciferin 4-monooxygenase (Photinus pyralis), sequence (P08659 whole entry, looked up): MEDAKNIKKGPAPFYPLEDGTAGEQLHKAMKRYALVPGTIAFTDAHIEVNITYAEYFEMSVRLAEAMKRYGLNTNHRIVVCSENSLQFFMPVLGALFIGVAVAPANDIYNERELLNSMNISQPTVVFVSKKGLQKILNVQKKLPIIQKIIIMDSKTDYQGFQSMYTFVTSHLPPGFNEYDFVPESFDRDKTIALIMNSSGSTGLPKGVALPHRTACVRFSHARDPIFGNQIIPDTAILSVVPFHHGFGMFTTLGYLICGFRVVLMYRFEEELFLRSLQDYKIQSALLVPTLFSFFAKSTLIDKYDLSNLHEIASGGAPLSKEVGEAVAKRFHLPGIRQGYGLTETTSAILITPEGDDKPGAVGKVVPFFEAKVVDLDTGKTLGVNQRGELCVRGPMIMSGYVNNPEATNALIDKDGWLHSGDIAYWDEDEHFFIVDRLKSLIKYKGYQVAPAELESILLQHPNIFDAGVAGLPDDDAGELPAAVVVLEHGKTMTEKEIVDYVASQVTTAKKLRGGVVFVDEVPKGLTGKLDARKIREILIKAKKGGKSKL

Structure (SMILES) | Potency [1] | outcome [2] | Potency [3] | Potency [4] | Potency [5] | Potency [6] | Potency [7] | Potency [8] | Potency [9] | Potency [10] | Potency [11] | Potency [12] | Potency [13] | Potency [14] | Potency [15] | outcome [16] | Potency [17] | Potency [18]
CC[C@H](C)C(=O)O[C@H]1C[C@@H](C)C=C2C=C[C@H](C)[C@H](CC[C@@H]3C[C@@H](O)CC(=O)O3)[C@H]21 | 8.83 µM (active) | inactive | 69.6 µM (active) and inactive | inactive | inactive | inactive | inactive | 69.6 µM (active) and inactive | inactive | inactive | inactive | 115 µM (active) and inactive |  |  |  |  |  | 
O=C(OCCOCCOC(=O)c1ccccc1)c1ccccc1 | inactive | inactive | inactive | inactive | inactive | inactive | inactive | inactive |  |  | inactive | inactive | inactive | inactive | inactive | inactive |  | 
c1c[nH]cn1 | inactive | inactive | inactive | inactive | inactive |  |  | inactive |  |  | inactive | inactive | inactive | inactive |  |  | inactive | 
c1ccc(OCCOc2ccccc2)cc1 | inactive | inactive | inactive | 28.2 µM (active) and 35.6 µM (active) | inactive |  | inactive | inactive |  | inactive | inactive | inactive |  |  |  | inactive | inactive | inactive
COS(C)(=O)=O | inactive | inactive | inactive | inactive | inactive |  | inactive | inactive | 35.7 µM (active) and inactive | inactive | inactive | inactive |  |  |  |  | inactive | 
CC1=C(C)S(=O)(=O)CCS1(=O)=O | inactive | inactive | inactive | inactive | inactive |  | inactive | inactive | inactive |  | inactive | inactive |  |  |  |  | inactive | inactive
Cc1cccc(O)c1 | inactive | inactive | inactive | inactive | inactive |  | inactive | inactive | inactive |  | inactive | inactive |  |  |  |  |  | inactive
CCCCCCCCCCCCc1ccccc1 | inactive | inactive | inactive | inactive | inactive | inactive | inactive | inactive | inactive | inactive | inactive | inactive | inactive | inactive | inactive |  |  | 
CCCCN(CCCC)CCCC | inactive | inactive | inactive | inactive | inactive |  | inactive | inactive |  | inactive | inactive | inactive |  |  | inactive |  |  | inactive
CC(O)COCC(C)O (stereo not drawn) | inactive | inactive | inactive | inactive | inactive |  |  | inactive |  | inactive | inactive | inactive |  |  |  | inactive |  | inactive
C=CCOC(=O)c1ccccc1C(=O)OCC=C | inactive | inactive | inactive | inactive | inactive | inactive |  | inactive |  | inactive | inactive | inactive | inactive | inactive |  | inactive |  | 
CN(C)CCOCCN(C)C | inactive | inactive | inactive | inactive | inactive |  | inactive | inactive | inactive | inactive | inactive | inactive |  |  |  | inactive | inactive | inactive
CCc1ccc(CCOc2ccc(CC3SC(=O)NC3=O)cc2)nc1 (stereo not drawn) | inactive | inactive | inactive | 31.7 µM (active) and 24.5 µM (active) | inactive | inactive | inactive | inactive |  |  | inactive | inactive |  |  | inactive | inactive | inactive | 
